Compound activity (PubChem BioAssay)
This is a sample that favours compounds with a hit; in the whole collection about 28% have one here.
CYP2C9 act: CYP2C9 (human) activation; P11712; recombinant CYP2C9, luciferin-H conversion, luminescence; stronger effect = higher value; factor 1 = untreated enzyme, 0 = blocked; activation factor at 5 µM; 96,000 compounds, 1.4% hits; AID 1024;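 active = activation factor of 2 or more for CYP2C9 at a 5 µM dose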;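 also: 0 = sulfaphenazole-blocked wells and 1 = vehicle-only wells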
CYP2C19 inh: human CYP2C19 inhibition. P33261. CYP2C19 Supersomes, luciferin-H EGE luminescence, 30 min. inhibition, % at 5 µM. 96,000 compounds, 21% hits;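 active = CYP2C19 inhibition above a set limit at 5 µM in the primary screen, cut at about 50% in these data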;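 also: plate controls were negative control wells for no effect and 2.5 mM tranylcypromine positive control for full effect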
CYP2C9 inhib: inhibitors of human CYP2C9 | AID 777 | CYP2C9 Supersomes, luciferin-H conversion, luminescence | inhibition, % at 5 µM | P11712 | 96,000 compounds, 20% hits;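 active = blocking of liver enzyme CYP2C9 beyond about 50% at 5 µM, limit read from the data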
CYP2C19 act: cytochrome P450 2C19 (human) activation; activation factor at 5 µM; recombinant CYP2C19, luciferin-H EGE luminescence; stronger effect = higher value; 0 = fully inhibited enzyme, 1 = untreated enzyme; P33261; 96,000 tested, under 10 active;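 active = activation factor of at least 2 at 5 µM in the primary screen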;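 also: 0 = wells with 2.5 mM tranylcypromine and 1 = vehicle-only wells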
PLK1 kinase inh: inhibitors of human PLK1 kinase | inhibition, % at 10 µM | P53350 | 97,000 compounds, 0.53% hits | recombinant PLK1 kinase, TR-FRET peptide phosphorylation | AID 619;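 active = inhibition of 50% or more in the single-concentration screen; inactive = inhibition below 50%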;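 also: 0% = DMSO max control and 100% = H-89 dihydrochloride min control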
Target sequence (P53350 whole entry, looked up): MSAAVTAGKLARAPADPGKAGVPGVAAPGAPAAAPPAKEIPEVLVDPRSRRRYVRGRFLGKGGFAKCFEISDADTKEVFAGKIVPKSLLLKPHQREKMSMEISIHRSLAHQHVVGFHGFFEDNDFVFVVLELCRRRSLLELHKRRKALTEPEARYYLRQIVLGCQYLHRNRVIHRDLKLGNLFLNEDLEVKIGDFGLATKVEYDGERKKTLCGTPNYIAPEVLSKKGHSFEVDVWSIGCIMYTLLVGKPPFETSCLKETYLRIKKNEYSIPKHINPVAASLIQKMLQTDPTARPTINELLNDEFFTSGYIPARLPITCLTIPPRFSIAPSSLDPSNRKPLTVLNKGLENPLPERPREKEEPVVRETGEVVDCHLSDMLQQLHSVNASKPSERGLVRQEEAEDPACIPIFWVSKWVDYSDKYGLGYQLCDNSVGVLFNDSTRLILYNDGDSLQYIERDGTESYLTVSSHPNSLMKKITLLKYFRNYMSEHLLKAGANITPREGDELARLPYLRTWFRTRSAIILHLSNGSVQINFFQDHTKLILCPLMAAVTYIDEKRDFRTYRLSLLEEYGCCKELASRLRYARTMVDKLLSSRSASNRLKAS
PLK1 PBD inh: blocks phosphopeptide binding to human Plk1 polo box domain; Plk1 PBD phosphopeptide binding, fluorescence polarization; AID 693; P53350; 97,000 compounds, 0.13% hits; inhibition, %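 (tested at about 20 µM)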; in the data active = inhibition above about 34%, passing the limit was not always enough
Starred values were filed as active, the others as inactive; . = no result shown.

SMILES | CYP2C9 act | CYP2C19 inh | CYP2C9 inhib | CYP2C19 act | PLK1 kinase inh | PLK1 PBD inh
Cc1nn(C2CCOC(C)(C)C2)c2c1C(c1ccc(OC(C)C)cc1)SCC(=O)N2 (stereo unspecified) | 1 | -8.1 | -0.6 | 1.1 | 0.5 | -0.7
COc1ccccc1N1CCN(Cc2cccc(OC)c2O)CC1 | 1 | 51.5* | 2.7 | 0.5 | -4.5 | 9.4
O=C1CCCC2C3CCCN4CCCC(CN12)C34 (stereo unspecified) | 0.9 | 30.3 | 7.7 | 0.7 | -8.0 | -1.9
CC(C)CCn1c(N)c(C(=O)OCC2CCCO2)c2nc3ccccc3nc21 (stereo unspecified) | 0.2 | 63.1* | 84.5* | 0.4 | -16.2 | -27.7
CCOC(=O)[C@@]1(C#N)[C@@H]2C=CC(C(N)=O)=CN2[C@@H](C(N)=O)[C@@H]1c1cccc(Cl)c1 | 0.4 | 39.1 | 58.9* | 0.6 | 23.3 | -1.5
Cc1ccc(S(=O)(=O)NP(=O)(Oc2ccccc2)Oc2ccccc2)cc1 | 0.2 | 12.7 | 78.5* | 0.9 | -6.2 | 9.2
CC(C)(C)NC(=O)Cn1cc(C(=O)c2ccccc2F)c2ccccc21 | 0.6 | 38.2 | 38.0 | 0.6 | -7.4 | -15.1
CN(C)c1ccc(NC(=O)CN2C(=O)CN=C(c3ccccc3)c3ccccc32)cc1 | 1 | 65.3* | 1.4 | 0.3 | -8.4 | -7.8
CCOC(=O)N(CC)c1ccc(C(O)(C(=O)OCC)C(F)(F)F)cc1 (stereo unspecified) | 0.2 | 58.2* | 76.6* | 0.4 | . | .
CCCCn1c(O)c(C(C)=Nc2ccc(C(=O)O)cc2)c(=O)[nH]c1=O | 1 | 0.7 | -1.3 | 1 | -7.7 | -16.7
CN(C)P(=O)(C(Cl)=C(N1CCCCC1)N1CCCCC1)N(C)C | 0.8 | 68.6* | 16.3 | 0.3 | -13.4 | 18.6
CCOC(=O)C1C(=O)NC2(C)CC1c1cc(OC)ccc1O2 (stereo unspecified) | 1 | 2.3 | -2.9 | 1 | . | .
CCOC(=O)[C@@]1(C#N)C(c2ccc(Cl)c(Cl)c2)[C@H](C(N)=O)N2C=C(C(C)=O)C=C[C@H]21 (stereo partly specified) | 1 | 18.9 | 3.1 | 0.8 | -2.2 | 0.8
COC(=NC1CCCCC1)C(O)c1c[nH]c2ccccc12 (stereo unspecified) | 1.7 | 45.3 | -74.5 | 0.5 | -4.7 | -19.2
CCN1c2nc3ccccn3c(=O)c2CC2(C(=O)N(C)C(=O)N(C)C2=O)C1C (stereo unspecified) | . | . | . | . | -8.6 | 6.2
CCCCc1ccc2[nH]cc(CCN)c2c1 | 0.4 | 34.5 | 62.6* | 0.7 | -3.6 | 12.8
Cc1ccccc1OCCN=Cc1c(O)n(C)c(=O)n(C)c1=O | 0.7 | 64.1* | 26.7 | 0.4 | -19.5 | 7.1
Fc1ccc(CCNCc2cccc(Cl)c2)cc1 | 0.9 | 91.6* | 6.8 | 0.1 | -0.8 | 23.1
COc1ccc(CCNCc2ccc(SC)cc2)cc1 | 1 | 81.2* | -2.9 | 0.2 | -6.1 | -4.9
CCC(=O)c1cn(Cc2ccc(C#N)cc2)c2ccccc12 | 0.6 | 38.6 | 44.1 | 0.6 | 2.8 | 5.7
Cc1nc2ccccc2c(=O)n1-c1cccc(O)c1 | 0.8 | 35.8 | 21.8 | 0.6 | -4.5 | -11.2
CCOC(=O)c1cccc([P+](=O)O)c1 | . | . | . | . | -5.0 | -4.4
O=C(Nc1ccc(Cl)cc1)Nc1nccs1 | 0.7 | 4.4 | 25.3 | 1 | 16.9 | -23.3
Cn1cccc1CNCCc1ccccc1 | 1 | 34.2 | 3.3 | 0.7 | -10.6 | 27.6
COCCOC(=O)c1c(N)n(Cc2ccccc2)c2nc3ccccc3nc12 | 0.8 | 21.3 | 21.9 | 0.8 | . | .
SMILES | CYP2C9 act | CYP2C19 inh | CYP2C9 inhib | CYP2C19 act | PLK1 kinase inh | PLK1 PBD inh
CC12CN3CC(C)(CN(C1)C3c1ccncc1)C2=O (stereo unspecified) | 1.1 | 6.8 | -5.1 | 0.9 | -12.4 | -17.1
Cc1cccc(CSc2nc3c(cc2C#N)CN(C)CC3)c1 | 1 | 69.5* | 0.6 | 0.3 | -7.0 | 2.9
CN(C)c1ccc(NC(=O)CN2C(=O)CN=C(c3ccccc3)c3cc(Cl)ccc32)cc1 | 0.3 | 96.5* | 65.1* | 0 | -2.4 | -1.3
CCOC(=O)c1nc2ccccc2c(=O)n1-c1cccc(C)c1 | 0.5 | 40.9 | 51.8* | 0.6 | -7.9 | -34.5
CCCC(C)C1(CC)C(=O)NC(=Nc2ccccc2)NC1=O (stereo unspecified) | . | . | . | . | -14.3 | -8.5
CC(=O)OC1(Cc2ccccc2)CN2CCC1c1ccccc12 (stereo unspecified) | 0.4 | 74.3* | 59.6* | 0.3 | -1.0 | -20.9
CCC(=NC1CC1)c1c(O)n(-c2ccc(OC)cc2)c(=O)[nH]c1=O | 1.1 | 33.8 | -9.3 | 0.7 | -10.3 | -26.1
CN(CC(=O)Nc1ccccc1-c1ccccc1)C1CCCCC1 | . | . | . | . | -6.8 | -4.7
O=P(NS(=O)(=O)c1ccccc1)(Oc1ccccc1)Oc1ccccc1 | 0.3 | -0.5 | 65.1* | 1 | -4.9 | 8.1
COc1ccccc1N1CCN(Cc2c(F)cccc2F)CC1 | 0.8 | 58.2* | 23.2 | 0.4 | -12.4 | -15.2
COC(=O)CC1(Cc2ccccc2)C(=O)NC(=O)NC1=O | 1.1 | -11.3 | -11.5 | 1.1 | -1.1 | -31.6
CCOC(=O)c1cc(C(O)(C(=O)OC)C(F)(F)F)c(/N=C/N(C)C)o1 (stereo unspecified) | 0.8 | 19.4 | 24.7 | 0.8 | -9.9 | -15.0
C=COCCn1c(C)c(C(=O)OCC)c2cc(O)ccc21 | 0.3 | 85.3* | 71.2* | 0.1 | 0.6 | -32.0
Cc1cc(N2C(=O)C3CCCN3C2c2cccc(Cl)c2)no1 (stereo unspecified) | . | . | . | . | -18.6 | 0.9
CCOC(=O)C(NC(=O)CC)(Nc1ccc(C(O)(C(=O)OCC)C(F)(F)F)cc1C)C(F)(F)F (stereo unspecified) | 0.5 | 33.5 | 54.1* | 0.7 | -8.6 | -0.5
O=P(N1CCCCC1)(N1CCCCC1)C(Cl)(Cl)Cl | 0.5 | 35.8 | 45.8 | 0.6 | -9.0 | 8.8
CCCCn1c(O)c(C(CC)=NC(C)c2ccccc2)c(=O)[nH]c1=O (stereo unspecified) | 0.1 | 71.2* | 90.9* | 0.3 | 0.3 | -13.8
Cc1ccccc1NC1=NCCCS1 | 1 | 1.9 | 0.3 | 1 | -11.4 | 2.4
Cn1c(=O)cc(OCC(=O)N2CCN(Cc3ccc4c(c3)OCO4)CC2)c2ccccc21 | 0.3 | 54.8* | 72.0* | 0.5 | -10.0 | 6.2
CC(=O)N1CCC2(CC1)CC(=O)c1cc(OCC(=O)N3CCN(C)CC3)ccc1O2 | 1 | -4.7 | 4.4 | 1 | -6.7 | -16.8
CCOP(=O)(OCC)C(NC(=O)c1ccccc1Cl)=C(Cl)Cl | 1.1 | 14.5 | -5.1 | 0.9 | -10.6 | 23.5
CCCCN1C(=O)C(C2c3ccccc3C(=O)N2Cc2ccccc2)C(=O)NC1=S (stereo unspecified) | 0.5 | 18.4 | 54.0* | 0.8 | -8.9 | -14.5
COCCn1c(-c2ccccc2)cc(C(=O)O)c1C | . | . | . | . | -9.3 | -24.3
O=C(c1cccn2c(=O)c3cc(Br)ccc3nc12)N1CCC2(CC1)OCCO2 | 0.5 | 32.0 | 54.8* | 0.7 | -16.4 | 9.8
